We go through 40 molecules from PubChem BioAssay (NCATS).

Values joined by “and” are separate entries in the source; they are usually repeats but may differ in a detail not shown here. Identical values can stand only once. Records with an inconclusive call do not appear. Active and inactive are the calls of the source. Calls follow the shape of the dose curve; as a rule, active = well fitted activation curve with a large enough effect; inconclusive = small, poorly fitted or top-dose-only effect; inactive = no such curve, though single readings can be large or run the other way.
Potency is read from the fitted curve at half-maximal effect.

The assay deals with Cellular tumor antigen p53 (Homo sapiens) (UniProt P04637). Put plainly: Primary qHTS for small molecule compounds that upregulate eGFP-tagged delta133p53alpha (in N-terminal) cells. (AID 2060322). Also: nearly all actives have a fitted effect of over 75% in size.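 As to activation: cells pre-induced with doxycycline then dosed without doxycycline; series mostly up to about 56 µM; 0% = DMSO vehicle and 100% = reference activator.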 The following applies: NCI-H358 eGFP-delta133p53alpha fluorescence, 24 h; activation: stronger effect = higher value. Summed up: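 NCI-H358 cells pre-induced 24 h with 10 ng/ml doxycycline for eGFP-delta133p53alpha, plated dox-free and exposed 24 h at 37C to titrated compounds. Fixed, Hoechst-stained; gated GFP peak intensity by laser scanning cytometry, normalized to DMSO (0%) and 57.5 uM 5-azacytidine (100%).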
Chain of Cellular tumor antigen p53 (Homo sapiens) (P04637 whole entry, looked up): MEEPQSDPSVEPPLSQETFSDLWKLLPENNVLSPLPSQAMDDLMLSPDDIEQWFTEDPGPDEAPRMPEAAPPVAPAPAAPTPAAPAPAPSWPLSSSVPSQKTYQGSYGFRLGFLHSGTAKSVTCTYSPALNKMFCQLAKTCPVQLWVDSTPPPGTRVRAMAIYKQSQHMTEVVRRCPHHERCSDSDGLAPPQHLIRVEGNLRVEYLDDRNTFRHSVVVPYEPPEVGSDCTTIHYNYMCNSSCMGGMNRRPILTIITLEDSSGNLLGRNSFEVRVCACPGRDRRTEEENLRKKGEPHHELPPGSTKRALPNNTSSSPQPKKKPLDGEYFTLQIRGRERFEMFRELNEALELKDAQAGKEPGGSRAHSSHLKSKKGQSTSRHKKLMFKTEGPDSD
As to `CCN(CC)CCOC(=O)C(O)(c1ccccc1)c1ccccc1`, the activation was 20.9% (inactive).

For `COc1ccc(Cc2nccc3cc(OC)c(OC)cc23)cc1OC`, the activation was -17.6% (inactive) and 20.4% (inactive) and -35.4% (inactive).

As for `Oc1ccc2[nH]cc(CCCCN3CC=C(c4ccccc4)CC3)c2c1`, the activation was 22% (inactive).

`CC(C)=CC1C(C(=O)OCc2cccc(Oc3ccccc3)c2)C1(C)C` (stereo not given): the activation was 25.4% (inactive).

In the case of `CC(C)(N)Cc1ccccc1Cl`, the activation was 10.7% (inactive).

Take `NC(=O)OCCCc1ccccc1`: the activation was -0.565% (inactive).

As to `C[C@H]([C@H](O)CCC(C)(C)O)[C@H]1CC[C@@]2(O)C3=CC(=O)[C@@H]4C[C@@H](O)[C@@H](O)C[C@]4(C)[C@@H]3CC[C@]12C`, the activation is -1.72% (inactive).

In the case of `CCC(OC(C)=O)C(CC(C)NC)(c1ccccc1)c1ccccc1` (stereo not given), the Potency was 28.5 µM (active).

With `Cc1ccc(N=CN(C)C=Nc2ccc(C)cc2C)c(C)c1`, the activation was 13% (inactive).

`CN(C)CCc1c[nH]c2ccc(O)cc12`: the activation was 5.08% (inactive).

In the case of `CC(C)(C)CC(C)(C)c1ccc(O)cc1`, the Potency was 28.2 µM (active) and 30.9 µM (active).

As to `C[C@]12CC[C@H]3[C@@H](CCC4=CC(=O)CC[C@@H]43)[C@@H]1CC[C@@H]2OC(=O)CCc1ccccc1`, the activation is 2.51% (inactive).

As for `COc1ccc2c(c1)CN(C)CC2c1ccc(Cl)c(Cl)c1` (stereo not given), the activation is 10.8% (inactive).

For the molecule `C[C@H]1CNCCc2ccc(Cl)cc21`, the activation is -8.37% (inactive).

Turning to `COc1ccc(CC2NCCc3cc(OC)c(OC)cc32)cc1OC` (stereo not given), the activation was -6.46% (inactive).

Take `C#CC(O)(C=CCl)CC` (stereo not given): the activation was 19.8% (inactive).

Consider `FC(F)(F)c1cccc(C2=CCN(CCc3ccc4ccccc4c3)CC2)c1`, for which the activation was -5.08% (inactive).

With `CC(C)NCC(O)c1ccccc1Cl` (stereo not given), the activation was 21.8% (inactive).

Take `CCOC(C(=O)OCCN(C)C)(c1ccccc1)c1ccccc1`: the activation was -3.95% (inactive).

For the molecule `C[C@](O)(CS(=O)(=O)c1ccc(F)cc1)C(=O)Nc1ccc(C#N)c(C(F)(F)F)c1`, the activation was -4.55% (inactive).

Take `C[N+](C)(C)CCOC(=O)C(O)(c1ccccc1)c1ccccc1`: the activation was 16.4% (inactive).

Consider `O=c1oc2ccccc2c(O)c1Cc1c(O)c2ccccc2oc1=O`, for which the Potency is 17.4 µM (active).

On to `CCC(=O)OC1CCC2C3CCC4=CC(=O)CC[C@@]4(C)C3CC[C@]12C` (stereo not given in full), for which the activation was 14.6% (inactive).

Turning to `COc1cc(CC(C)N)cc2c1OCO2` (stereo not given), the activation was 6.21% (inactive).

Turning to `CC(C)(C)NCC(O)c1cc(Cl)c(N)c(Cl)c1` (stereo not given), the activation was -6.21% (inactive).

As for `C=C[C@@H]1CN2CCC1C[C@H]2[C@H](O)c1ccnc2ccccc12` (stereo not given in full), the activation was -4.83% (inactive).

`COP(=O)(OC)C(O)C(Cl)(Cl)Cl` (stereo not given): the activation is -2.51% (inactive).

For `COC1CC(=C(c2cccs2)c2cccs2)C[N+](C)(C)C1` (stereo not given), the activation was -5.86% (inactive).

For the molecule `NP(N)(=O)NC(=O)c1ccc(F)cc1`, the activation was -15.1% (inactive).

On to `O=C1c2ccccc2C(=O)c2ccccc21`, for which the activation is 0% (inactive).

As to `C[C@@H]1CN(C2CCC(C#N)(c3ccc(F)cc3)CC2)CC[C@]1(C(=O)O)c1ccccc1` (stereo not given in full), the activation is 10.7% (inactive).

Consider `O=C(NC(=O)c1c(F)cccc1F)Nc1cc(Cl)c(OC(F)(F)C(F)C(F)(F)F)cc1Cl` (stereo not given), for which the activation is -13.4% (inactive).

Take `CS(=O)(=O)c1ccc(C(=O)C2C(=O)CCCC2=O)c([N+](=O)[O-])c1`: the activation was -5.86% (inactive).

`COc1cc(CCN)cc(OC)c1OC`: the activation was -6.21% (inactive).

For the molecule `CC1(C)C(C=C(Cl)Cl)C1C(=O)OC(C#N)c1cccc(Oc2ccccc2)c1` (stereo not given), the activation was -23.2% (inactive).

`COP(=S)(OC)Oc1ccc(Sc2ccc(OP(=S)(OC)OC)cc2)cc1`: the activation was -14.2% (inactive).

For `COC(=O)[C@@H](N)CCCN/C(N)=N/[N+](=O)[O-]`, the activation was -1.69% (inactive).

With `CN(C)CCc1c[nH]c2cccc(O)c12`, the activation is 15.3% (inactive).

For `CC(C)(C)C(O)C(Oc1ccc(Cl)cc1)n1cncn1` (stereo not given), the activation is 10.7% (inactive).

As to `C#CCOC(C(=O)OCCN(C)C)(c1ccccc1)c1ccccc1`, the activation was -6.21% (inactive).
